# Activity calls are given as the source filed them.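 The calls were made as follows: active = relative FRET score above 0.01, or acceptor fluorescence over 30% below the sample-well median; inactive = the rest.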
# Biological target: Protein Rev (Human immunodeficiency virus type 1 group M subtype B (isolate WMJ22)) (UniProt P05866)
# Assay: HIV-1 Rev-RRE binding inhibitors, retest, confirmation, biochemical, FRET, acceptor and relative FRET calls (AID 837);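 also: relative FRET combines rise in Cy5 acceptor with fall in fluorescein donor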
# Settings: Fl-Rev peptide / Cy5-RRE RNA FRET, 1536-well; at 8 µM
# Chain of Protein Rev (Human immunodeficiency virus type 1 group M subtype B (isolate WMJ22)) (P05866 whole entry, looked up): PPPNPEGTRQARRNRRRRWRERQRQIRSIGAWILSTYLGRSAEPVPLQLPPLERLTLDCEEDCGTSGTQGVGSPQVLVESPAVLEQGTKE
row,SMILES,outcome
1,O=[N+]([O-])c1ccc2nc(-c3ccc(Cl)cc3)n(OCc3ccccc3)c2c1,inactive
2,CCN(CC)CC(O)COCCC12CC3CC(CC(C3)C1)C2 (stereo not given),inactive
3,CCN(CC)CCOCCOc1cc(C)c(Cl)c(C)c1,inactive
4,CCN(CC)CCCOc1ccc(C)cc1Br,inactive
5,Cc1ccc(C2C3=C(NCCN=C3c3ccccc3)C(=O)N2c2ccccc2)cc1 (stereo not given),inactive
6,CCOc1ccc(C(O)Cn2c(=N)n(CCN3CCCCC3)c3ccccc32)cc1 (stereo not given),inactive
7,CCCCCCC1CC(CSC(=N)N)OC1=O (stereo not given),inactive
8,COc1ccc(CCn2c(=N)c(C(=O)NCc3ccco3)cc3c(=O)n4cccc(C)c4nc32)cc1,inactive
9,CCc1nnc(NC(=O)c2ccc3c(c2)C(=O)N(C(C)(C)C)C3=O)s1,inactive
10,CN(C)CC(O)COc1ccc(C(C)(C)c2ccc(OCC(O)CN(C)C)cc2)cc1 (stereo not given),inactive
11,COc1cccc(Nc2nc(N)nc(-c3oc4ccccc4c3C)n2)c1,active
12,CCOC(=O)c1cn2nc(-c3ccc(OCC)cc3)cc2nc1C1CCN(C(=O)OC(C)(C)C)CC1,inactive
13,O=C(NCCCO)Nc1ccc2nc(-c3ccco3)c(-c3ccco3)nc2c1,inactive
14,Cc1nc(NC(=O)c2ccc(Br)o2)sc1C,inactive
15,N#Cc1c(NCCN)nc(-c2ccco2)c2c1CCCC2,inactive
16,COc1cc2[nH]c(=O)c(C(=O)NCCCN3CCCCC3)c(O)c2cc1OC,inactive
17,CC(C)C(C(=O)O)N1C(=O)/C(=C/C=C/c2ccco2)SC1=S (stereo not given),inactive; quenches the donor
18,Cc1ccc2[nH]c(=O)c3cc(C(=O)NCCN4CCN(C)CC4)sc3c2c1,inactive
19,COc1ccc(/C=C/c2cc(-c3ccc(C)cc3)o[n+]2C)cc1,active
20,CC1=NN(c2ccccc2)C(=O)C1N=Nc1ccc(N)cc1 (stereo not given),active; fluoresces like the acceptor

row,SMILES,outcome
1,COc1ccc(Nc2nc(N)nc(CN(C)C3CCCCC3)n2)cc1,active
2,CCOC(=O)c1c(C)n(C)c2ccc(O)c(CN(C)C)c12,active
3,N=c1n(CCO)c2ccccc2n1Cc1ccccc1Cl,inactive
4,CCOC(=O)CSc1ccc(S(=O)(=O)N(C)C2CCCCC2)cc1[N+](=O)[O-],inactive
5,c1ccc(COc2ccc(OCCCCN3CCCCC3)cc2)cc1,inactive
6,COc1ccc2nc(NC(=O)c3ccc(Br)s3)sc2c1,inactive
7,Nc1nc(Nc2ccc(Cl)cc2)nc2ccccc12,active
8,Cc1ccsc1C1NC(=O)c2c(sc3c2CCN(C)C3)N1 (stereo not given),inactive
9,CC(Nc1nc(N2CCCCC2)nc2ccccc12)c1ccccc1 (stereo not given),inactive
10,Cc1c(Cl)cccc1Nc1nc(N)nc(CN2CCCCCC2)n1,inactive
11,Cc1nc(Nc2ccncc2)c2oc3ccccc3c2n1,active
12,CCN(CC)CCNC1=NCCn2c1cc1cc(OC)ccc12,active
13,Cc1ccc(S(=O)(=O)c2c(COC(=O)c3ccc(Cl)cc3)c(-c3ccccc3)nn2C)cc1,inactive
14,COc1ccc(CSc2nnc(C)n2N)cc1,inactive
15,c1ccc(COc2ccc(OCCCN3CCCCC3)cc2)cc1,inactive
16,CCN(CC)CCOc1cc2c(nn1)Oc1ccccc1N2C,inactive
17,COC(=O)c1scc(C)c1N/N=C(\C)c1ccc(F)cc1F,inactive
18,COC(=O)c1c(C(=O)OC)n(CCCN)c2ccc(C)cc12,active
19,O=c1cc(-c2ccco2)oc2c1ccc1ccccc12,inactive
20,Cc1cccc(N2C(N)=NC(N)=NC23CCCCC3)c1,inactive

# — PubChem BioAssay AID837 (The Scripps Research Institute Molecular Screening Center, 2007)
